# Measured values: PubChem BioAssay (NCI)
# Compounds without any hit were thinned out: in the full panel of roughly 83,000, 20% have a hit.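 Results are percent growth after 48 hours of single-concentration exposure. 100 means growth as in untreated cells, lower positive values show inhibition; negative values down to -100 show cell death.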 Unmarked numbers belong to inactive results. The source made the active and inactive calls. Rule for the calls: active = growth percent below 10; inactive = the rest.
# How the values were obtained:
# Assay in all cases: NCI-60 one-dose screen, 48 h (100 = growth as untreated, 0 = no growth, -100 = all killed)
# Settings in all cases: 10 µM unless noted
# [1] = test system: RPMI-8226 leukemia
# [2] = test system: OVCAR-8 ovarian
# [3] = test system: OVCAR-5 ovarian
# [4] = test system: OVCAR-4 ovarian
# [5] = test system: SK-OV-3 ovarian
# [6] = test system: IGROV1 ovarian
# [7] = test system: HS 578T breast
# [8] = test system: NCI/ADR-RES ovarian
# [9] = test system: T-47D breast
# [10] = test system: BT-549 breast
# [11] = test system: MDA-MB-435 melanoma
# [12] = test system: SW-620 colon
# [13] = test system: MCF7 breast
# [14] = test system: HCT-116 colon
# [15] = test system: HCC-2998 colon
# [16] = test system: KM12 colon
# [17] = test system: OVCAR-3 ovarian
Structure (SMILES),growth [1],growth [2] [%],growth [3] [%],growth [4] [%],growth [5] [%],growth [6] [%],growth [7],growth [8] [%],growth [9],growth [10] [%],growth [11],growth [12],growth [13] [%],growth [14] [%],growth [15],growth [16],growth [17] [%]
CN(C)CCCN1c2ccccc2CCc2ccccc21,99.4%,97.4,103,68.7,94.1,94.8,103%,107,91.8%,95.8,102%,111%,80.5,96.6,99.7%,103%,
NC(N)=N/N=C/c1ccc(Cl)cc1,,88.3,89.6,,76.5,97.6,75.4%,79.9,91.5%,77.4,-53.2% (active),24.5%,23.5,50.8,86.8%,15.5%,56.8
CCOC(=O)c1cnc(SCC)nc1SC#N,,96.8,94,,115,98.7,121%,100,80.8%,,77.5%,60%,,64.2,108%,101%,87.3
NC(N)=N/N=C/c1cccc(Cl)c1Cl,,87.5,85,,80,86.5,71.3%,75.7,81.5%,65.9,4.26% (active),-4.72% (active),17.6,67.9,7.38% (active),10.5%,72.8
COc1cc(NC(=O)CSc2nc3ccc(Cl)cc3c(=O)n2-c2ccccc2)cc(OC)c1OC,,93.2,96.3,85.7,101,91.5,81.5%,90.8,85.4%,78.9,101%,101%,99.1,,106%,100%,97
C[N+](C)(C)CCCCCCCCCC[N+](C)(C)C,96%,98.7,117,87.2,106,91.5,,98.4,88.6%,78.7,103%,95.8%,91,106,105%,103%,105
COc1cc(OC)c(C(=O)/C=C/c2cccc(OC(C)=O)c2)cc1CC=C(C)C,7.53% (active),,107,75.1,102,59.2,99%,72,52.3%,81.8,73.6%,35.5%,,,72.9%,68.8%,37.7
N/C(=C\C(=O)n1nc(-c2ccccc2)cc1N)c1ccccc1,42.8%,60.6,70.9,72,65.5,16.5,-6.87% (active),17,47%,,-0.658% (active),36.1%,35,27.4,43.9%,30%,20.2
O=C(Nc1ccc(Br)cc1)c1ccc(Cl)c(Cl)c1,-6.3% (active),89.3,72,28.8,63.7,66.7,79.6%,36.6,5.65% (active),,31.4%,34.7%,20.1,20.8,67.7%,9.99% (active),16
Clc1cc2nc(-c3ccccc3)c(-c3ccccc3)nc2cc1Cl,,112,98.6,86.9,89.3,65.6,93.7%,98.5,76.6%,,108%,89.7%,78.1,84.8,94.1%,92%,92.1
O=C(O)c1ccccc1Oc1cc(-c2ccco2)nc(OCCN2CCOCC2)n1,99.8%,105,99.6,108,99.8,103,112%,99.7,97.2%,,101%,115%,102,97.9,108%,111%,126
COc1ccc(-c2nc3ccccc3n3cccc23)cc1,75.6%,103,113,99.8,122,47.1,111%,107,107%,95.4,,101%,,92,110%,99%,101
